Screening data from PubChem.
The entries come from a sample that favours hits as a whole.
KDM5B inh: Primary screen for KDM5B Histone Demethylases FDH-coupled qHTS; KDM5B demethylase, FDH-coupled NADH fluorescence (FDH is formaldehyde dehydrogenase); Potency, µM (top dose mostly 57.7 µM), actives largely listed as inhibitors; hit rate 2.6% among 220,000; AID 1347165, 2019; active = well fitted inhibition curve with a large enough effect; also: 0% is about no effect; nearly all actives have a fitted effect of over 70% in size
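Measured: NADH fluorescence change, 30 min, RT. System: KDM5BΔAP 200 nM final, H3K4me3 peptide, α-KG, Fe(II), ascorbate, NAD⁺ plus FDH, pH 7.5 HEPES. Compounds: titrated, 10 min pre-incubation with enzyme.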
* hit, by the source's call; i = inactive; ! = not confirmed by another sample. Potency is read from the fitted curve at half-maximal effect.

SMILES | KDM5B inh
COc1ccc(-c2nc(C3CC(=O)N(c4ccc(F)cc4)C3)no2)cc1 (stereo not given) | i
CCOC(=O)c1cccc(OCc2ccc(C#N)cc2)c1 | i
COc1nccnc1NC1CCN(C(=O)c2cccc(C)c2)CC1 | 32µM*
Cc1sc2ncn(Cc3nc(-c4ccco4)no3)c(=O)c2c1C | i
Cc1nc2ccc(C(=O)NCC(C)(C)CN(C)C)cc2nc1C | i
O=C(Nc1ccc2nc[nH]c(=O)c2c1)c1cc(Br)ccc1Cl | i
CSc1ccc(Cl)c(C(=O)NCCCn2ccnc2)c1 | i
Cc1nc2ncccn2c1C(=O)N1CCC2(CCCN(C)C2=O)C1 (stereo not given) | 28µM*
COc1ccc(S(=O)(=O)N2CCN(c3cc(N4CCOCC4)nc(C)n3)CC2)c(C)c1C | i
COc1cccc(-c2nc3cc4c(cc3cc2CN2CCCOCC2)OCO4)c1OC | 28µM*
CCOc1ccc(N(Cc2cc3cc(OC)ccc3[nH]c2=O)C(C)=O)cc1 | i
C[S+](=O)([O-])N1CCCCC1c1nnc2n1CCNC2 (stereo not given) | i
O=C(CN1CCc2ccccc2C1)N1N=C(c2ccco2)CC1c1cccs1 (stereo not given) | i
COc1ccc(-c2ccc3nnc(CNC(=O)c4cc(Cl)ccc4OC)n3n2)cc1 | i
Cc1ccc(C(=O)NC2Cc3ccccc3C2)cc1 | i
NC(=O)[C@@H](Cc1c[nH]c2ccccc12)NC(=O)[C@@H]1C[C@@H](NS(=O)(=O)c2cccs2)CCN1C(=O)[C@@H](O)[C@H](O)C(=O)O | i
O=C(Cn1cnc2ccc(Cl)cc2c1=O)N(C1CCCC1)C1CCS(=O)(=O)C1 (stereo not given) | i
COc1ccccc1CNC(=O)c1sc(NC2CCCC2)nc1C | i
O=C(NCCF)c1cccc(S(=O)(=O)NCCCc2ccncc2)c1 | i
COc1ccc(CNC(=O)Cc2cccc(C(F)(F)F)c2)cc1OC | i
COc1cccc(Nc2nc(-c3ccc(CC(=O)N4CCOCC4)s3)cs2)c1 | i
COc1cccc(C(=O)N2CCCC3(C2)NC(=O)N(Cc2ccc(C)cc2)C3=O)c1OC (stereo not given) | i
CC1(C)CNC(=O)c2nc(CCN3CCCc4ccccc43)[nH]c2C1 | 16µM*
O=C1Nc2ccccc2CCC1n1nc(-c2ccc(Cl)cc2)ccc1=O (stereo not given) | i
O=C1Cc2c(-c3ccc4c(c3)OCO4)n[nH]c2CN1CC1CCOCC1 | i
SMILES | KDM5B inh
COC(=O)CNC(=O)c1nc(-c2ccc(Cl)cc2Cl)c2ccccn12 | 89µM*
Cc1ncoc1C(=O)NCc1cc(Cl)cc2c(C)c(-c3ccccc3)[nH]c12 | 35µM*
O=C(NCc1ccccn1)c1ccc(-c2ccc(N3CCCCC3)nc2)cc1 | 16µM*
COc1ccc(-c2cc(N3CCCC(NC(=O)c4ccc(Br)o4)C3)n[nH]2)cc1 (stereo not given) | i
O=C(c1cn(C2CCCCC2)nn1)N1CCSCC1 | i
Cn1cccc1CN1CCCCC12Cc1ccccc1CNC2=O (stereo not given) | i
Fc1ccc(CN2CCNc3cnc(-c4ccccc4)cc3C2)cc1F | 35µM*
COCC(=O)N[C@H]1CCN2C(=O)c3ccccc3NC(=O)[C@@H]2C1 | i
CSc1ccccc1NC(=O)COC(=O)CNC(=O)CC12CC3CC(CC(C3)C1)C2 | i
CCC1CN(C(=O)c2ccc3nc[nH]c3c2)CCC(=O)N1Cc1ccccc1 (stereo not given) | i
Cc1ccc2c(c1)Oc1cc(Cl)c(S(=O)(=O)N(C)Cc3ccccc3)cc1C(=O)N2 | i
O=C(COc1ccccc1Cl)c1ccccc1 | i
CCC(CC)NC(=O)/C=C/c1csc(C)n1 | i
Cn1cc(CNC(=O)C2CCN(c3nc(-c4ccccc4)nc4c3CCC4)CC2)cn1 | i
O=C(O)c1cc(Cl)c(I)c(Cl)c1 | i
Cc1cc(C)c(NC(=O)Cn2nc3n(c2=O)CCCCC3)c(C)c1 | i
CC1(C)NC(=O)N(CC(=O)N[C@H](Cc2ccccn2)C2CC(O)C2)C1=O (stereo not given in full) | i
Cc1ccc(-c2cc3c(=O)n(CCNC(=O)Cc4cccs4)ccn3n2)cc1C | i
CN(CC(=O)N1CCc2ccccc2C1)S(=O)(=O)c1ccc(F)cc1 | i
COc1ccc(NC(=O)CSC2=Nc3ccccc3C3=NC(C)C(=O)N23)cc1Cl (stereo not given) | i
Cc1ccc(NC(=O)N2CCCC(Cn3c(C4CC4)nc4cccnc43)C2)cc1C (stereo not given) | i
Cc1ccc(-c2ccc3nnc(CNC(=O)c4ccc(N(C)C)cc4)n3n2)cc1C | i
O=C(NC1CCCCC1)C1CN(C(=O)c2cccc(C(F)(F)F)c2)CC12CCOCC2 (stereo not given) | i
Cc1occc1-c1nc2ccncc2[nH]1 | 32µM*!
Nc1c(C(=O)NC2CCCC2)cnn1-c1ccccc1 | i
SMILES | KDM5B inh
COc1ccc(CNC(=O)C(C)SCCO)cc1OC (stereo not given) | i
Cc1ccccc1OCc1nnc(SCc2c(Cl)cccc2Cl)n1C | i
C=CCOC(=O)C1=C(C)N=C2SC=C(CC(=O)N3CCCC3)N2C1c1cc(OC)cc(OC)c1 (stereo not given) | i
COC(=O)COc1ccc2c(c1)OCC2=O | i
CC(C)(C)c1nnc2n1C(C(=O)NCCc1ccc(Cl)cc1)CC2 (stereo not given) | i
COc1ccc(N2CCN(C(=O)c3c(OC)cc(=O)n4c3CCCC4)CC2)cc1 | i
Cc1[nH]c(=O)[nH]c(=S)c1C#N | i
O=c1ncn(CC2CC2)c2ccc(-c3ccoc3)nc12 | 32µM*
CCCN(C)C(=O)CCc1ccnc(N2CCOCC2)c1 | 25µM*
CN(C)C(=O)c1ccc2nccn2c1 | 126µM*
CCc1nc2nccc(-c3cc4ccccc4o3)n2n1 | i
COCC(=O)N1CCCn2cc(-c3cccc(C#N)c3)nc21 | 25µM*
COc1ccc2[nH]c(CNc3cc(C4CC(N)C4)nc(C)n3)cc2c1 (stereo not given) | 20µM*
CCn1cnnc1CC1CCN(S(=O)(=O)c2ccc3c(c2)CCC3)C1 (stereo not given) | i
COc1ccc(OCC(=O)N2CCC(Cc3nc(-c4ccc(OC)cc4)no3)CC2)cc1 | i
Cc1cccc(-c2nc3n(CC(=O)N4CCCCCC4)c(C)cc(=O)n3n2)c1 | i
Cn1c(=O)c2c(-c3ccccc3)n3c(c2n(C)c1=O)C(c1ccc(C#N)cc1)Nc1ccccc1-3 (stereo not given) | i
C=CCNC(=O)C(NC(=O)c1cccc(OC)c1)C1CCN(C(=O)c2ccc(F)cc2)CC1 (stereo not given) | i
Cc1noc(C)c1CC(=O)N1Cc2ccccc2OC2(CCN(C(=O)NC(C)C)CC2)C1 | i
CC(C)(C)c1nc(C(=O)N2CCCC2)n2ccccc12 | 112µM*
Cc1cc(C)cc(NC(=O)c2cc3n(n2)CC(c2ccc(Cl)cc2)OC3)c1 (stereo not given) | 25µM*
CCn1nc(C(=O)Nc2ccc(OCC(=O)N(C)C)cc2)c2ccccc2c1=O | i
O=C(c1ccc(N2CC[C@H](O)C2)nc1)N1CCC(N2CCOCC2)CC1 | 25µM*
COc1ccc(C(=O)NCCONC(=O)c2ccc(OC)cc2)cc1 | i
O=C(CCn1nc(-c2ccc(Cl)cc2)c2ccccc2c1=O)NC1CCCCC1 | i
CCCC1(CCC)NC(=O)N(Cc2nc3ccccc3nc2C)C1=O | i
CCCCC(=O)Nc1ccc(NC(=O)CCCN2CCCC2=O)cc1 | i
